Bioassay records: PubChem, National Center for Advancing Translational Sciences (NCATS)
BAZ2B block: inhibitors of human BAZ2B bromodomain | Q9UIF8 | 360,000 compounds, 4.4% hits | AlphaScreen BAZ2B-H3K14Ac peptide displacement | Potency, µM (doses to about 114 µM), inactives show top-dose activity change, negative = inhibition, usual class: inhibitors; note: % is set by controls: 0 for no effect and ±100 for the full control effect; nearly all actives have a fitted effect of over 60% in size
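In this displacement format the biotinylated H3(5-23) peptide acetylated at Lys14 serves as ligand at 50 nM, with BAZ2B at 50 nM in PBS pH 7.4 containing 0.01% Tween-20. Donor and acceptor beads are 10 ug/mL final.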
G9a inh: blocks human histone lysine methyltransferase G9a; Q96KQ7; G9a H3K9 monomethylation, AlphaScreen, 2 h; Potency, µM (highest dose often 102 µM), for the others: at the highest dose activity, negative = inhibition, usual class: inhibitors; 350,000 compounds, 8.8% hits; AID 504332; note: % is set by controls: 0 for no effect and ±100 for the full control effect; nearly all actives have a fitted effect of over 75% in size
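Step 1: enzyme (final 20 nM) with compound, 15 min RT. Step 2: substrate peptide 500 nM and SAM 20 uM, 2 h RT. Step 3: anti-H3K9me1 antibody and AlphaScreen beads, 10 min, then plate read.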
JMJD2A Tudor inh: blocks the human JMJD2A Tudor domain; 390,000 compounds, 4.4% hits; AlphaScreen JMJD2A-Tudor / H3K4me3 peptide binding; Potency, µM (doses to about 114 µM), for the others: at the top dose activity change, negative = inhibition, usual class: inhibitors; O75164; note: % is set by controls: 0 for no effect and ±100 for the full control effect; nearly all actives have a fitted effect of over 50% in size
Target sequence (O75164 whole entry, looked up, the tested form may be a part): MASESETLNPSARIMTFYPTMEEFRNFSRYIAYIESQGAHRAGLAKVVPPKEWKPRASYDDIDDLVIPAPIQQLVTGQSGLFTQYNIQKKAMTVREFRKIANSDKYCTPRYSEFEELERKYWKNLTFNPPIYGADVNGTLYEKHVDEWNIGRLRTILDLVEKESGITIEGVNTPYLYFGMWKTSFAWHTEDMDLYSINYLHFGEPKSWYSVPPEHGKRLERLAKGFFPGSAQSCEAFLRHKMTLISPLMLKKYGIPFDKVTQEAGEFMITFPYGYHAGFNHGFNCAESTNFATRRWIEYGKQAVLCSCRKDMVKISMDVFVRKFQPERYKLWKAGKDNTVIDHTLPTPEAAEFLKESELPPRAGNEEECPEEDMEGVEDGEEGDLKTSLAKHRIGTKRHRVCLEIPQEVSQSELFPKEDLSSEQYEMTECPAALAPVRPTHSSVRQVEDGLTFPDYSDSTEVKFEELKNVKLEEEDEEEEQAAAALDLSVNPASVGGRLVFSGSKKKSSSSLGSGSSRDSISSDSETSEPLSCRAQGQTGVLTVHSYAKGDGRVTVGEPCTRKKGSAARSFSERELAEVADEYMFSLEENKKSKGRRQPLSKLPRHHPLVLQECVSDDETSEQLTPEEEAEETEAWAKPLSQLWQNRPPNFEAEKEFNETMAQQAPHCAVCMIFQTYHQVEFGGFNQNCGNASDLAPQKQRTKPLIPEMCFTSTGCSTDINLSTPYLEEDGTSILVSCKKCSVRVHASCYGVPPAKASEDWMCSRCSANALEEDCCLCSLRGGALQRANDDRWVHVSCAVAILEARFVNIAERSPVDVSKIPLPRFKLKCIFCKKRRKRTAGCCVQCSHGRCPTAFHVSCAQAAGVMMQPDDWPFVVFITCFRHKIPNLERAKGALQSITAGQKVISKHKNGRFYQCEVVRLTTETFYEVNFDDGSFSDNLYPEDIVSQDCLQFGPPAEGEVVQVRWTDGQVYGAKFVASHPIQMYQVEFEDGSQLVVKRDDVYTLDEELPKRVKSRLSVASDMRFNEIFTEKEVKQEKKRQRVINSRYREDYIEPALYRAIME
L3MBTL1 inh: L3MBTL1 (human) inhibition | Q9Y468 | AlphaScreen L3MBTL1–H3K9me1 peptide binding | Potency, µM (highest dose often 57.1 µM), for the others: top-dose activity, negative = inhibition, usual class: inhibitors | 230,000 compounds, 0.66% hits | AID 485360; note: % is set by controls: 0 for no effect and ±100 for the full control effect; nearly all actives have a fitted effect of over 60% in size
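L3MBTL1 50 nM + b-AHA-H3(1-15)K9me1 75 nM, 30 min RT; compound added, 30 min RT; streptavidin donor/Ni-chelate acceptor beads 10 ug/mL each final, 30 min RT dark; AlphaScreen read.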
HP1b binding inh: blocks HP1-beta chromodomain binding to methylated histone tails; 390,000 compounds, 0.56% hits; P83916; Potency, µM (titrated, usually from 114 µM), for inactives: at the top dose activity change, negative = inhibition, most hits filed as inhibitors; AlphaScreen HP1-beta / biotin-H3K9me3 peptide binding; note: nearly all actives have a fitted effect of over 70% in size
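AlphaScreen: HP1-beta (50 nM) preformed 30 min with biotin-H3(1-18)K9me3 peptide (50 nM) in PBS pH 7.4, 0.01% Tween-20. Compound added for 30 min at RT, then streptavidin donor/nickel chelate acceptor beads (10 ug/mL) for 30 min.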
Sfp inh: Sfp phosphopantetheinyl transferase inhibition; Q9F4F7; Biochemical Sfp PPTase activity, qHTS; Potency, µM, for the others: largest response in the series, negative = inhibition, hits mostly inhibitors; 310,000 compounds, 3.5% hits;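 note: the enzyme is Sfp with the accession as filed and its product quenches rhodamine fluorescence; 0% = enzyme reaction without inhibitor and -100% = no enzyme wells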
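Buffer: 50 mM Hepes-Na pH 7.6, 10 mM MgCl2, 0.01% Nonidet P-40, 0.01% BSA. Enzyme 15 nM, pre-exposed to compound 15 min; substrates then added and fluorescence change tracked over 30 min.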
An asterisk follows results filed as active; [ ] = dose if it differs, or a comment. Rows were chosen to be rich in hits. Some 12% of all compounds tested hit in one or more screens of this group. Calls come from the whole dose curve; as a rule, active = well fitted curve in the direction sought with a large enough effect; inconclusive = small, poorly fitted or top-dose-only effect, or another doubt; inactive = no such curve, though single readings can be large; an effect the other way counts as inactive or inconclusive. Potency is the fitted concentration of half-maximal effect.

Results for CC(=O)C1=C(O)C(=O)N(c2ccccn2)C1c1ccccc1[N+](=O)[O-] (centres undefined) ?
BAZ2B block: inconclusive; G9a inh: inconclusive; JMJD2A Tudor inh: 20µM*; HP1b binding inh: 29%; Sfp inh: -22%

Results for O=C(Nc1nn[nH]n1)c1cccc(Oc2ccccc2)c1 ?
BAZ2B block: 12%; G9a inh: 40µM*; JMJD2A Tudor inh: inconclusive; L3MBTL1 inh: 0%; HP1b binding inh: 30%; Sfp inh: -6%

How did COc1ccc(C2CC(=O)Oc3ccc(O)cc32)cc1 (centres undefined) do in these assays?
G9a inh: 35µM*; Sfp inh: inconclusive

How did Cc1ccc(S(=O)(=O)CC(c2ccccc2)N2CCCCC2)cc1 (centres undefined) do in these assays?
BAZ2B block: -13%; G9a inh: 50µM*; JMJD2A Tudor inh: -7%; L3MBTL1 inh: 1%; HP1b binding inh: 36%; Sfp inh: 21%

Results for CCN(CC)CCN(CC)Cc1ccccc1Br ?
BAZ2B block: -12%; G9a inh: 50µM*; JMJD2A Tudor inh: -2%; L3MBTL1 inh: 9%; HP1b binding inh: 35%; Sfp inh: 4%

How did CCc1ccccc1NC(=O)CSc1ncc(S(=O)(=O)c2ccccc2)c(N)n1 do in these assays?
BAZ2B block: 1%; G9a inh: 13µM*; JMJD2A Tudor inh: -21%; HP1b binding inh: 8%

How did COCCNC(=O)c1nn(-c2ccc(Cl)cc2)nc1CO do in these assays?
BAZ2B block: -13%; G9a inh: 5%[59 µM]; JMJD2A Tudor inh: -15%; HP1b binding inh: 24%

How did Cc1cccc(NC(=O)C(=O)c2cc(C)n(-c3ccccc3)c2C)c1C do in these assays?
BAZ2B block: -3%; G9a inh: -32%[59 µM]; JMJD2A Tudor inh: -15%; HP1b binding inh: 29%

What do the screens show for `Cc1cccc(Cc2c(C)nc3nc(SCc4ccccc4F)nn3c2C)c1`?
BAZ2B block: 14%; G9a inh: 8%[59 µM]; JMJD2A Tudor inh: 9%; HP1b binding inh: 41%

How did COCCn1c(C)cc(O)c(C(c2ccccc2)N2CCN(C)CC2)c1=O (centres undefined) do in these assays?
BAZ2B block: -1%; G9a inh: inconclusive; JMJD2A Tudor inh: -23%; HP1b binding inh: 15%[57 µM]

Results for Oc1c(Br)cc(Br)c(/C=N/n2c(-c3ccccc3)n[nH]c2=S)c1Br ?
BAZ2B block: 50µM*; JMJD2A Tudor inh: 7.9µM*; L3MBTL1 inh: -20%; HP1b binding inh: inconclusive; Sfp inh: inconclusive

What do the screens show for `COc1ccc(-c2nncnn2)cc1`?
BAZ2B block: 45µM*; G9a inh: inconclusive; JMJD2A Tudor inh: inconclusive; L3MBTL1 inh: 18%[11.4 µM]; HP1b binding inh: -39%; Sfp inh: -8%

Results for O=C(O)c1cccc(NC(=O)c2cccc(S(=O)(=O)Nc3cccc([N+](=O)[O-])c3)c2)c1 ?
BAZ2B block: -39%; G9a inh: -49%; JMJD2A Tudor inh: -10%; L3MBTL1 inh: 0%; HP1b binding inh: 9%; Sfp inh: 13%

How did Nc1c(C(=O)Nc2ccc(Cl)cc2)sc2nc(N3CCOCC3)c3c(c12)CCCC3 do in these assays?
BAZ2B block: -13%; G9a inh: 22µM*; JMJD2A Tudor inh: -19%; HP1b binding inh: 13%; Sfp inh: -10%

What do the screens show for `COc1ccc(C)cc1NC(=O)c1sc2nc(-c3ccc(F)cc3)cn2c1C`?
BAZ2B block: 3%; G9a inh: -5%[59 µM]; JMJD2A Tudor inh: -8%; HP1b binding inh: 22%[57 µM]

Results for CC(=O)N1CCC[C@@]2(CCN(C(=O)Nc3cccc(C#N)c3)C2)C1 ?
G9a inh: 5%[12.7 µM]; Sfp inh: 16%

How did CCc1nn2c(=O)cc(COc3ccc(/C=C4\C(=N)N5N=C(C)SC5=NC4=O)cc3)nc2s1 do in these assays?
BAZ2B block: 50µM*; G9a inh: -13%[59 µM]; JMJD2A Tudor inh: 56µM*; HP1b binding inh: 15%; Sfp inh: 4%

What do the screens show for `CC(C)CC(=O)Nc1c2c(nn1-c1ccc(F)cc1)CS(=O)C2` (centres undefined)?
BAZ2B block: -11%; G9a inh: 18%[59 µM]; JMJD2A Tudor inh: -9%; HP1b binding inh: 36%; Sfp inh: 9%

What do the screens show for `COc1cc(CNc2ccc(N3CCN(C(C)=O)CC3)cc2)ccc1OCc1ccc(F)cc1`?
BAZ2B block: 22µM*; G9a inh: 4µM*; JMJD2A Tudor inh: inconclusive; L3MBTL1 inh: inconclusive; HP1b binding inh: inconclusive; Sfp inh: -24%

Results for Cc1c(C(=O)N(Cc2ccc(N(C)C)cc2)Cc2ccco2)oc2cc(Br)ccc12 ?
BAZ2B block: inconclusive; G9a inh: inconclusive; JMJD2A Tudor inh: 18µM*; HP1b binding inh: inconclusive

Results for CCC(=O)NC(=S)NNC(=O)COc1ccc(Br)cc1 ?
BAZ2B block: -12%; G9a inh: 8.9µM*; JMJD2A Tudor inh: -11%; L3MBTL1 inh: -1%; HP1b binding inh: 23%; Sfp inh: -12%

How did O=C(O)/C(=C\c1ccc(-c2ccc(F)cc2)o1)c1ccccc1 do in these assays?
G9a inh: inconclusive; JMJD2A Tudor inh: inconclusive; L3MBTL1 inh: -20%; HP1b binding inh: 2%; Sfp inh: 8.9µM*

Results for COC(=O)/C(C(C)=O)=C(/C=C/C=C/N(C)C)N(C)C ?
BAZ2B block: -34%; G9a inh: inconclusive; JMJD2A Tudor inh: inconclusive; HP1b binding inh: 1%; Sfp inh: -6%

Results for CC(C)(CO)[C@@H](O)C(=O)NCCC(=O)NCCSSCCNC(=O)CCNC(=O)[C@H](O)C(C)(C)CO ?
G9a inh: -27%[12.7 µM]; Sfp inh: 23%

Results for CN1/C(=C/C(=O)C2CCC2)Sc2ccccc21 ?
BAZ2B block: inconclusive; G9a inh: inconclusive; JMJD2A Tudor inh: -20%; L3MBTL1 inh: -10%; HP1b binding inh: 31%; Sfp inh: inconclusive

How did CCOC(=O)CNC(=O)CSc1nc(-c2ccccc2)ns1 do in these assays?
BAZ2B block: -5%; G9a inh: 10µM*; JMJD2A Tudor inh: -12%; L3MBTL1 inh: 11%; HP1b binding inh: -24%; Sfp inh: 18µM*

Results for Cc1ccccc1C(=O)Nc1sc2c(c1C(=O)O)CCC2 ?
BAZ2B block: inconclusive; G9a inh: 50µM*; JMJD2A Tudor inh: -11%; L3MBTL1 inh: -2%; HP1b binding inh: 1%; Sfp inh: 12%

What do the screens show for `CCOc1cccc(C2/C(=C(/O)c3ccc4c(c3)CC(C)O4)C(=O)C(=O)N2CCN2CCOCC2)c1` (centres undefined)?
BAZ2B block: -10%[57.1 µM]; G9a inh: inconclusive; JMJD2A Tudor inh: -12%; HP1b binding inh: 24%; Sfp inh: -4%

How did Cc1cc(C)cc(C(=O)Nc2ccc(-c3nc4ncccc4o3)cc2)c1 do in these assays?
BAZ2B block: -1%; G9a inh: inconclusive; JMJD2A Tudor inh: -34%; HP1b binding inh: 6%

Results for CCN1CCN(c2ncc3c(n2)CCN(CC(C)C)C3)CC1 ?
BAZ2B block: inconclusive; G9a inh: inconclusive; JMJD2A Tudor inh: -28%; HP1b binding inh: 21%
